Screening results deposited in PubChem by National Center for Advancing Translational Sciences (NCATS).
p53ts 39C tox – p53ts cell cytotoxicity, nonpermissive temperature; H1299-p53A138V viability at 39C, ATP luminescence, 24 h; 130,000 tested, 1.5% active; Potency, µM (doses to about 46.1 µM), most hits filed as cytotoxic; also: nearly all actives have a fitted effect of over 55% in size
Peg3 imprint – genomic imprint erasure induction | mouse ES Peg3-LacZ reporter, beta-gal luminescence, 40 h | Potency, µM (doses to about 60.7 µM), hits mostly activators | 110,000 tested, 0.02% active | AID 1948
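Readout: BetaGlo luminescence (5 min, room temp) for LacZ from the normally silent maternal Peg3 allele in female Peg3LacZ-Neo ES cells. Cells 300/well, 40 h, 37C, 5% CO2. Data normalized per plate to negative controls.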
p53ts 32C tox – cytotoxicity in p53ts cells at permissive temperature. H1299-p53A138V at 32C, ATP luminescence viability, 24 h. Potency, µM (series often up to 46.1 µM), most hits filed as cytotoxic. 130,000 tested, 0.93% active; also: nearly all actives have a fitted effect of over 55% in size
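H1299-p53 A138V cells (temperature-sensitive p53) exposed 24 h to up to 46 uM compound at 32C, where p53 is wild-type in conformation. Viability read as ATP luminescence and normalised to DMSO and 100 uM tamoxifen. AC50 fitted with the Hill equation.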
A number is an active result; n = inactive; u = inconclusive; x = not tested or not shown; [ ] = remark or other dose. The list is not random: actives were taken first. Their share in the collection is about 1.6%. Calls follow the shape of the dose curve; as a rule, active = well fitted curve in the direction sought with a large enough effect; inconclusive = small, poorly fitted or top-dose-only effect, or another doubt; inactive = no such curve, though single readings can be large; an effect the other way counts as inactive or inconclusive.

SMILES | p53ts 39C tox | Peg3 imprint | p53ts 32C tox
COc1cc(OC)c(NC(=O)c2oc3ccc4c(c3c2C)C(=O)CC(C)(C)O4)cc1Cl | n | n[10.9 µM] | n
CCCC[C@@H]1C[C@H]1C(NC(=O)c1ccccc1)c1ccc(Cl)cc1 (some centres undefined) | n | n | n
CCOc1ccccc1CNC(=O)CCc1cn(Cc2ccc(Cl)cc2)c2ccccc12 | n | n[10.9 µM] | n
COc1ccc(CNc2cc(-c3ccccc3Cl)ncn2)c(OC)c1 | n | n | n
COC(=O)c1cc(OC)c(OC)cc1NC(=O)c1ccc2c(c1)CCN2S(C)(=O)=O | n | n[10.9 µM] | n
COc1ccc(C(=O)NCc2nnc(SCC(=O)Nc3ccc(C)cc3)n2-c2ccccc2)cc1 | n | n[10.9 µM] | n
Cc1ccc(-c2nc3cc(C(C)C)ccc3o2)cc1NC(=O)c1cc2ccccc2o1 | n | n[10.9 µM] | n
O=C(N/N=C/C=C\c1ccccc1[N+](=O)[O-])c1cc(-c2ccc3ccccc3c2)n[nH]1 | n | x | n
CCCC[C@@H]1C[C@H]1C(NC(=O)c1cccnc1)c1ccc(Cl)cc1 (some centres undefined) | 12.6µM | n | u
Cc1cccc(C(=O)Nc2cccc(C(=O)OCc3cc(=O)n4nc(C(C)C)sc4n3)c2)c1 | n | n[10.9 µM] | n
CCOc1ccc(-c2cc(C(=O)N3CCN(c4cccc(C)c4)C(C)C3)c3ccccc3n2)cc1 (centres undefined) | u | n[10.9 µM] | u
Cc1ccc(C)c(N2CCN(C(=O)c3cc4c(=O)n(Cc5cccs5)ccc4nc3C)CC2)c1 | n | n[10.9 µM] | n
CCCCCN1C(C(=O)c2ccccc2)=C(NC(=O)c2ccccc2Cl)c2ccccc2S1(=O)=O | n | n[10.9 µM] | n
COc1ccc(NC(=O)c2cc(C(C)=O)n3ccccc23)cc1 | n | n[10.9 µM] | n
Cc1cccc(C)c1NC(=O)CN(Cc1ccc(Br)cc1)S(=O)(=O)c1ccccc1 | n | n[10.9 µM] | n
CCOc1ccc(-c2ccc(CO)o2)cc1N | u | n[10.9 µM] | 15.8µM
Cc1ccc2nc3ccc(N4CCN(C)CC4)nn3c(=O)c2c1 | u | n | 3.98µM
CN(C)c1ccc(-c2nc(-n3ccnc3)c3ccccc3n2)cc1 | 13µM | n | 10µM
CCCN(CCC)CCCNC(=O)c1cnn(-c2ccc(F)cc2)c1-n1cccc1 | n | n[10.9 µM] | n
CC1OC(OC2CCC3(C)C(CCC4C3CC(O)C3(C)C(C5=CC(=O)OC5)CCC43O)C2)CC(O)C1OC1CC(O)C(OC2CC(O)C(OC3OC(CO)C(O)C(O)C3O)C(C)O2)C(C)O1 (centres undefined) | x | n | x
COc1ccccc1CN1CCN(C2CCN(C(=O)Nc3ccccc3)CC2)C(=O)C1=O | n | n[10.9 µM] | n
CCN(C(=O)c1ccc(C(=O)N(CC)c2ccccc2C)cc1)c1ccccc1C | n | n[10.9 µM] | n
Cc1ccc2nc(NC(=O)CSc3nccn3Cc3ccc(F)cc3)sc2c1 | n | n[10.9 µM] | n
CS(=O)(=O)c1nc(-c2cccs2)cc(C(F)(F)F)n1 | u | n | u
Cc1csc(=NC(=O)c2ccccc2)n1C | n | x | n
SMILES | p53ts 39C tox | Peg3 imprint | p53ts 32C tox
Cc1oc(-c2ccccc2F)nc1CS(=O)CC(=O)NC(C)C (centres undefined) | n | n[10.9 µM] | n
Cn1nnc(NC(=O)c2ccc(C(C)(C)C)cc2)n1 | 7.94µM | n | 10µM
Cc1cn(C2OC(COC(=O)c3ccccc3)C(OC(=O)c3ccccc3)C2OC(=O)c2ccccc2)c(=O)[nH]c1=O (centres undefined) | n | x | n
Cc1cc(F)ccc1NC(=O)CS(=O)(=O)c1cccc2nsnc12 | 0.0398µM | n[10.9 µM] | n
CCCn1c(-c2ccc(F)cc2)nc2c(NC3CCN(Cc4ccccc4)CC3)nc(C)nc21 | n | n | n
Fc1ccc(-c2nnc(Cc3nnc(-c4ccc(F)cc4)o3)o2)cc1 | n | n | n
CC(C)=CCOc1ccc(/C=C/C(=O)c2ccc(OCC=C(C)C)cc2OCC(=O)O)cc1 | x | n | x
O=C(N/N=C/c1c[nH]c2ccccc12)c1cc(-c2cccc3ccccc23)n[nH]1 | n | x | n
N.N.N.N.N.N.N.N.N.N.N.N.N.N.O.O.[Ru].[Ru].[Ru] | n | x | n
Cc1ccc(N2CCN(C(=O)c3cnn(-c4ccc(C)c(C)c4)c3C3CCNCC3)CC2)c(C)c1 | 20µM | n[10.9 µM] | n
COc1ccc(-c2nc3cc(C(C)C)ccc3o2)cc1NC(=O)c1ccccc1[N+](=O)[O-] | n | n[10.9 µM] | n
Cc1ccc(Cl)cc1N1CCN(C(=O)c2cnn(-c3ccc(Cl)cc3)c2C2CCNCC2)CC1 | n | n[10.9 µM] | n
O=C(CSc1nc(-c2ccccc2)no1)N1CCCCC1 | n | n[10.9 µM] | n
COc1ccc(C(=O)c2c[nH]c3ccccc23)cc1 | 10µM | n | 7.9µM
CCOC(=O)c1ccc(NC(=O)c2nc(S(=O)(=O)Cc3ccccc3)ncc2Cl)cc1 | 12.6µM | n[10.9 µM] | n
Cc1ncsc1C(=O)Nc1nc2c(s1)CC(C)CC2 (centres undefined) | 15.8µM | n | u
CCCn1c(NC(=O)c2ccccc2)nc2ccccc21 | n | n | n
CCOC(=O)Cn1c(=O)cc(C)c2c(C)nn(-c3cccc(F)c3)c21 | n | n[10.9 µM] | n
O=[N+]([O-])c1cccc(/C=N\Nc2ccc3ccccc3n2)c1O | 4µM | n[10.9 µM] | 2.5µM
CCc1nnc2c(Nc3cccc(F)c3)nc3ccc(C(=O)c4ccccc4)cc3n12 | n | n[10.9 µM] | n
c1cncc(-c2nc(NCc3cccs3)c3ccccc3n2)c1 | n | n | n
COc1ccc(CCNC(=O)Cc2c(C)c3cc(OC)c(OC)cc3oc2=O)cc1 | n | n[10.9 µM] | n
CCCN(CCC)c1nc(NC2CCN(C(=O)OCC)CC2)nc(OC)n1 | 20µM | n | n
Cc1ccc(/C=C/c2nc3ccccc3[nH]2)cc1 | 0.501µM | n[10.9 µM] | 0.501µM
O=C(Nc1ccc(-c2nc3ccccc3[nH]2)cc1)C1CCCO1 (centres undefined) | 4µM | n | 2.5µM
SMILES | p53ts 39C tox | Peg3 imprint | p53ts 32C tox
CC(C)c1ccc2oc(-c3cc(N)ccc3O)nc2c1 | 15.8µM | n | 12.6µM
Cc1ccccc1NC(=O)c1c(NC(=O)c2ccncc2)sc2c1CCC(C(C)(C)C)C2 (centres undefined) | n | n[10.9 µM] | n
CCCn1c(Nc2nc3ccccc3n2C)nc2ccccc21 | 10µM | n | u
Cc1cccc(OC(=O)CSc2nnc(CNC(=O)c3ccccc3)o2)c1C | n | n[10.9 µM] | n
Cc1ccc(S(=O)(=O)c2c(C)nn(C(C)(C)C)c2OC(=O)c2ccco2)cc1 | 25µM | n | u
O=C(N/N=C/c1ccccn1)c1cc(-c2ccc3ccccc3c2)n[nH]1 | n | x | x
CCC(=O)Nc1ccccc1-c1nc2ccccc2n(C(C)C(=O)Nc2cccc(Cl)c2C)c1=O (centres undefined) | n | n[10.9 µM] | n
CCc1ccccc1NS(=O)(=O)c1cc(Br)cc2c1N(C(=O)C1CC1)CC2 | n | n[10.9 µM] | n
CCOc1ccc(CCNS(=O)(=O)c2cc(Br)cc3c2N(C(C)=O)CC3)cc1OCC | n | n[10.9 µM] | n
COc1ccc(-c2cc(C(=O)Oc3ccc(C)c(C)c3)c3ccccc3n2)cc1 | n | n[10.9 µM] | n
COc1ccc(-c2cnc(C)o2)cc1S(=O)(=O)Nc1ccc(C)c(F)c1 | u | n[10.9 µM] | n
COc1ccc(C(C(O)C(=O)c2c[nH]c3ccccc23)N2CCN(c3ccc(OC)cc3)CC2)cc1 (centres undefined) | n | n | n
c1ccc(N2CCN(c3nc4cc5c(cc4s3)OCCO5)CC2)cc1 | n | n | n
CCC(C)S(=O)(=O)c1oc(-c2cccs2)nc1S(=O)(=O)c1ccccc1 (centres undefined) | 1µM | n[10.9 µM] | 6.3µM
CS(=O)(=O)N(Cc1ccccc1)c1ccc(C(=O)Nc2cccc(Cl)c2)cc1 | n | n[10.9 µM] | n
COC(=O)c1c(SC)nc2ccccc2c1OCc1ccc(C)cc1 | n | n[10.9 µM] | n
O=S(=O)(c1ccccc1)c1nc(-c2ccc(F)cc2)oc1NCc1ccccc1 | n | n[10.9 µM] | n
